Calls of active or inactive are those of the source. Entries that show only a call come without a potency. Unless noted, calls come from the whole dose curve; as a rule, active = well fitted curve in the direction sought with a large enough effect in the repeat runs; inconclusive = weak or mixed curves; inactive = no such curve, though single readings can be large; an effect the other way counts as inactive or inconclusive.
Tests used:
[1] = qHTS assay to identify small molecule antagonists of the glucocorticoid receptor (GR) signaling pathway - cell viability counter screen (AID 720693); note: nearly all actives have a fitted effect of over 55% in size
[2] = qHTS assay for identifying genotoxic compounds that show differential cytotoxicity against isogenic chicken DT40 cell lines with known DNA damage response pathways - Rad54/Ku70 mutant cell line (AID 743015); note: nearly all actives have a fitted effect of over 60% in size; note: potency is the fitted concentration of half-maximal effect
[3] = qHTS assay to identify small molecule antagonists of the androgen receptor (AR) signaling pathway - cell viability counter screen (AID 743033; note: nearly all actives have a fitted effect of over 45% in size; note: potency is the fitted concentration of half-maximal effect)
[4] = qHTS assay to identify small molecule antagonists of the androgen receptor (AR) signaling pathway using the MDA cell line - cell viability counter screen (AID 743041; note: nearly all actives have a fitted effect of over 45% in size; note: potency is the fitted concentration of half-maximal effect)
Procedure, shortened: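 Cytotoxicity counter screen: MDA-kb2 AR-luc cells, compound + R1881, 16 h, 37C, 0% CO2; CellTiter-Fluor added at 15.5 h, fluorescence read after 30 min.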

[5] = qHTS assay to identify small molecule antagonists of the thyroid receptor (TR) signaling pathway - cell viability counter screen (AID 743064); note: nearly all actives have a fitted effect of over 50% in size; note: potency is the fitted concentration of half-maximal effect
Procedure, shortened: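 Rat GH3 pituitary tumor cells stably expressing two TR response elements driving luciferase were plated, rested 4 h, then dosed with library compounds and T3 (1 nM final). After 23.5 h at 37 °C, CellTiter-Fluor was added for 30 min and fluorescence recorded.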

[6] = qHTS assay to identify small molecule antagonists of the thyroid receptor (TR) signaling pathway (AID 743065); note: nearly all actives have a fitted effect of over 55% in size; note: potency is the fitted concentration of half-maximal effect
Procedure, shortened: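 GH3.TRE-Luc rat pituitary cells (two TREs driving luciferase) were dosed with compound, then stimulated with 1 nM T3 (final) for 23.5 h at 37 C. ONE-Glo luminescence was the read-out, with CellTiter-Fluor fluorescence as the cytotoxicity counter-screen.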

[7] = system: thyroid hormone receptor (rat, GH3 cells); experiment: qHTS assay to identify small molecule agonists of the thyroid receptor (TR) signaling pathway (AID 743066; calls by dose curve; note: potency is the fitted concentration of half-maximal effect)
[8] = target: Estrogen receptor (Homo sapiens) (UniProt P03372); experiment: qHTS assay to identify small molecule antagonists of the estrogen receptor alpha (ER-alpha) signaling pathway (AID 743069; active = well fitted curve in the direction sought with a large enough effect in the signal ratio in the repeat runs, not every such curve was filed as active; inconclusive = weak or mixed curves, or effect the other way; inactive = no such curve, though single readings can be large or run the other way; the % refers to the signal ratio; note: potency is the fitted concentration of half-maximal effect)
Sequence of Estrogen receptor (Homo sapiens) (P03372 whole entry, looked up): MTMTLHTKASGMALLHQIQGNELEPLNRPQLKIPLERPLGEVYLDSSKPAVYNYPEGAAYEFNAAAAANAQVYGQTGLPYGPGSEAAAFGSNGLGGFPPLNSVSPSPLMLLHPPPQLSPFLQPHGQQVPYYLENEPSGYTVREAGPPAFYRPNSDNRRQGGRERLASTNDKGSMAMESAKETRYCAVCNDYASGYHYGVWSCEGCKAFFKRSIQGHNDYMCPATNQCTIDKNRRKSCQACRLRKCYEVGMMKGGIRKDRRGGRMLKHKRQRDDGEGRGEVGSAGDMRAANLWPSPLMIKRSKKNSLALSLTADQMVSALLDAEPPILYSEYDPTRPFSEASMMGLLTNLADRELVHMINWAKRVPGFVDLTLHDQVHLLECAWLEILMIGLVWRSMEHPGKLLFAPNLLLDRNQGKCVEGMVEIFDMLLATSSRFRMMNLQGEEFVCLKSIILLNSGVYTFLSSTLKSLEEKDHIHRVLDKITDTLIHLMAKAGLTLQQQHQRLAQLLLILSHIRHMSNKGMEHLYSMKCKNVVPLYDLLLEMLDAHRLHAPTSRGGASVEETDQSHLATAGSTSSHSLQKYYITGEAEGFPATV
Procedure, shortened: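 Beta-lactamase FRET fluorescence is read after 2 hr at room temperature with LiveBLAzer B/G substrate. Before that, ER-alpha-bla HEK293 cells sit 4 hr after plating, then receive compound plus 17beta-estradiol and incubate 18 hr at 37C.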

[9] = target: Estrogen receptor (Homo sapiens) (UniProt P03372); experiment: qHTS assay to identify small molecule agonists of the estrogen receptor alpha (ER-alpha) signaling pathway (AID 743075; calls by dose curve;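 note: HEK293 GripTite cells with ER-alpha and UAS-driven beta-lactamase reporter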; note: potency is the fitted concentration of half-maximal effect)
[10] = target: Estrogen receptor (Homo sapiens) (UniProt P03372); experiment: qHTS assay to identify small molecule agonists of the estrogen receptor alpha (ER-alpha) signaling pathway using the BG1 cell line (AID 743079); note: nearly all actives have a fitted effect of over 20% in size; note: potency is the fitted concentration of half-maximal effect
[11] = qHTS assay to identify small molecule antagonists of the estrogen receptor alpha (ER-alpha) signaling pathway using the BG1 cell line (AID 743080; calls by dose curve;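 note: BG1 cells stimulated with 17beta-estradiol alongside compound; series mostly up to about 70 µM; nearly all actives have a fitted effect of over 25% in size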)
Procedure, shortened: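 BG1-Luc-4E2 cells (endogenous full-length ER-alpha, stable 4×ERE-luciferase) were starved 5 days in phenol-red-free medium with 10% charcoal-stripped FBS, plated 24 h, then given compound plus 17beta-estradiol for 21.5 h at 37 C; ONE-Glo luminescence read after 30 min.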

[12] = qHTS assay to identify small molecule antagonists of the estrogen receptor alpha (ER-alpha) signaling pathway using the BG1 cell line - cell viability counter screen (AID 743081);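 note: compound given together with 17beta-estradiol as the ER stimulus; nearly all actives have a fitted effect of over 45% in size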; note: potency is the fitted concentration of half-maximal effect
Aromatase (Homo sapiens) = Aromatase (Homo sapiens) (UniProt P11511); experiment: qHTS assay to identify aromatase inhibitors (AID 743083); note: nearly all actives have a fitted effect of over 55% in size; note: potency is the fitted concentration of half-maximal effect
Sequence of Aromatase (Homo sapiens) (P11511 whole entry, looked up): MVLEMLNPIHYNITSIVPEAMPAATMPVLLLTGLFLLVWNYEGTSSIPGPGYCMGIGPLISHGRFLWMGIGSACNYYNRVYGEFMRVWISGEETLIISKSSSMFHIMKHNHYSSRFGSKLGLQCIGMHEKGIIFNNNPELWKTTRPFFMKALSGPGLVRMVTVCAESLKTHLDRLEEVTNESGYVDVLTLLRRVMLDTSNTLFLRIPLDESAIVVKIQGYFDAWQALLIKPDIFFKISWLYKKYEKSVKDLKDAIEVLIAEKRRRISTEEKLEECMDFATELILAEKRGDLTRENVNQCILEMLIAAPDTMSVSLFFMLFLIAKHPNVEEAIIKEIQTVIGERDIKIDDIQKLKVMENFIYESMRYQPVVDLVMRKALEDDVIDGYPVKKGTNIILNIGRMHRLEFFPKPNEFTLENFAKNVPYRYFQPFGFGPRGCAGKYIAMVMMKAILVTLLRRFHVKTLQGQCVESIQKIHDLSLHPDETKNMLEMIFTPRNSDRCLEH

[13] = qHTS assay to identify aromatase inhibitors - cell viability counter screen (AID 743084);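 note: cells stimulated with testosterone during compound exposure; nearly all actives have a fitted effect of over 55% in size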; note: potency is the fitted concentration of half-maximal effect
[14] = target: Androgen receptor (Homo sapiens) (UniProt P10275); experiment: qHTS assay to identify small molecule agonists of the androgen receptor (AR) signaling pathway using the MDA cell line (AID 743040; note: nearly all actives have a fitted effect of over 20% in size)
Sequence of Androgen receptor (Homo sapiens) (P10275 whole entry, looked up): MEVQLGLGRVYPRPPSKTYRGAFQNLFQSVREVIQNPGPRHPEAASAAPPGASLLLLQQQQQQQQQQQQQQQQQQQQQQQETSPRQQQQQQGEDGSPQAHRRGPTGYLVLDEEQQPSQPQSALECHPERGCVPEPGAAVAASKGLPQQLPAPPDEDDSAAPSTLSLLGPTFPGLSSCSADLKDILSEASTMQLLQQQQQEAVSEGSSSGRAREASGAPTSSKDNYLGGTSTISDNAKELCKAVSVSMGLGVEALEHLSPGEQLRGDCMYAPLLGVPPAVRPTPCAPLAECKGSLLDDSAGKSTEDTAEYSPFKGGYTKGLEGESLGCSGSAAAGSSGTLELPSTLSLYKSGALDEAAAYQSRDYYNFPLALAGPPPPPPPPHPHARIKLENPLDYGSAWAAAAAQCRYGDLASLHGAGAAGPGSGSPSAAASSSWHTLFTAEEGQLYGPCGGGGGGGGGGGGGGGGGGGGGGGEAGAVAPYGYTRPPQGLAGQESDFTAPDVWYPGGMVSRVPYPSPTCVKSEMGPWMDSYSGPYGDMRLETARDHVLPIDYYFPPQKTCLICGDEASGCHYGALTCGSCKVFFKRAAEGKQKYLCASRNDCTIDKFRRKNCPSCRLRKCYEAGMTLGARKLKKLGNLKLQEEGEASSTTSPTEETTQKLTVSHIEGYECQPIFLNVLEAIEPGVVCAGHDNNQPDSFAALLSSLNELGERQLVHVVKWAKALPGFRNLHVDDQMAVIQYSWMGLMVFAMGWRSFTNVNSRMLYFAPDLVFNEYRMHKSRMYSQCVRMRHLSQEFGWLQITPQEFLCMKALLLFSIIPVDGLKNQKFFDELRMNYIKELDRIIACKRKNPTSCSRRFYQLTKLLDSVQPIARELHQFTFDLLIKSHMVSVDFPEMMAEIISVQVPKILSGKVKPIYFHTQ
Procedure, shortened: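 Luciferase read-out, ONE-Glo, 30 min RT. Cells: MDA-kb2 AR-luc, MMTV promoter with AR and GR response elements. Compound exposure 16 h, 37C, 0% CO2, after 5 h pre-incubation. qHTS agonist mode.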

[15] = target: Androgen receptor (Homo sapiens) (UniProt P10275); experiment: qHTS assay to identify small molecule antagonists of the androgen receptor (AR) signaling pathway using the MDA cell line (AID 743042; note: nearly all actives have a fitted effect of over 55% in size)
Procedure, shortened: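 MDA-kb2 breast carcinoma cells carrying MMTV-luciferase (AR/GR responsive) were co-treated with compounds and the agonist R1881 for 16 h at 37C. Inhibition read as ONE-Glo luminescence; CellTiter-Fluor fluorescence measured in parallel for cytotoxicity.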

[16] = qHTS assay to identify small molecule antagonists of the estrogen receptor alpha (ER-alpha) signaling pathway - cell viability counter screen (AID 743074; calls by dose curve;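 note: HEK293 cells carrying ER-alpha-UAS-bla reporter stimulated with 17beta-estradiol; nearly all actives have a fitted effect of over 45% in size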)
[17] = qHTS assay for identifying genotoxic compounds that show differential cytotoxicity against isogenic chicken DT40 cell lines with known DNA damage response pathways - Rev3 mutant cell line (AID 743014); note: nearly all actives have a fitted effect of over 55% in size; note: potency is the fitted concentration of half-maximal effect
[18] = qHTS assay for identifying genotoxic compounds that show differential cytotoxicity against isogenic chicken DT40 cell lines with known DNA damage response pathways - wild type cell line (AID 743012); note: nearly all actives have a fitted effect of over 60% in size; note: potency is the fitted concentration of half-maximal effect
Procedure, shortened: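 Viability of DNA repair-proficient chicken DT40 cells was assessed by CellTiter-Glo luminescence following 40 h compound exposure at 37 C/5% CO2.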

Row | Structure (SMILES) | Potency [1] | Potency [2] | Potency [3] | Potency [4] | Potency [5] | Potency [6] | Potency [7] | Potency [8] | Potency [9] | Potency [10] | Potency [11] | Potency [12] | Potency (Aromatase (Homo sapiens)) | Potency [13] | Potency [14] | Potency [15] | Potency [16] | Potency [17] | Potency [18]
1 | COc1cc(S(=O)(=O)Nc2ccccc2)c(OC)cc1N | inactive | inactive | inactive | inactive | inactive | inactive | inactive | inactive | inactive | inactive | inactive | inactive | inactive | inactive |  |  |  |  | 
2 | O=C(c1ccccc1)c1ccc(O)cc1 | inactive |  | inactive | inactive |  | inactive | inactive |  |  | 9.8 µM (active) |  | inactive | inactive | inactive | inactive | inactive | inactive |  | 
3 | CC/C=C\C/C=C\C/C=C\CCCCCCCC(=O)OCC | inactive | 70.1 µM (active) | inactive | inactive | inactive |  | inactive |  |  |  |  | inactive |  |  |  |  | inactive |  | 
4 | O=C1c2ccccc2C(=O)c2c(O)ccc(O)c21 |  | 7.7 µM (active) | inactive | inactive |  |  | inactive |  |  |  |  |  |  | 38.6 µM (active) |  |  | inactive | inactive | 
5 | CCCCCCCCCCCSCC(=O)O |  | inactive | inactive | inactive |  |  |  | 54.9 µM [inconclusive] (active) | inactive |  | inactive | inactive | inactive | inactive |  |  | inactive |  | inactive
6 | O=C(/C=C/c1ccc([N+](=O)[O-])cc1)c1ccccc1 | inactive | inactive | inactive | inactive | inactive | 61.3 µM (active) | inactive | inactive |  | inactive |  | inactive | inactive | inactive |  |  | inactive | inactive | 
7 | COc1cc(OC)c2ccc(=O)oc2c1 | inactive | 68.6 µM (active) | inactive | inactive |  | inactive | inactive | inactive | inactive | inactive | inactive |  | inactive | inactive | inactive | inactive | inactive |  | 
8 | c1ccc(CNc2ncnc3c2ncn3C2CCCCO2)cc1 (configuration not stated) | inactive | 61.1 µM (active) | inactive | inactive | inactive | inactive | inactive | inactive | inactive | 3.44 µM (active) |  | inactive | inactive | inactive |  |  | inactive |  | 
9 | Cc1c(C2(c3cc(Br)c(O)c(Br)c3C)OS(=O)(=O)c3ccccc32)cc(Br)c(O)c1Br |  | 18.8 µM (active) | 16.9 µM (active) | 23.6 µM (active) | 42 µM (active) | 21 µM (active) | inactive |  |  |  |  | 11.8 µM (active) | 16.7 µM (active) | 18.8 µM (active) |  |  |  | 18.8 µM (active) | 18.8 µM (active)
10 | CCN(Cc1cccc(S(=O)(=O)O)c1)c1ccc(C(=C2C=CC(=[N+](CC)Cc3cccc(S(=O)(=O)O)c3)C=C2)c2ccc(O)cc2S(=O)(=O)[O-])cc1 |  | 11.7 µM (active) |  |  | 37.1 µM (active) |  |  | inactive | inactive |  |  | 33.1 µM (active) | 18.6 µM (active) | 29.5 µM (active) |  |  |  | 9.32 µM (active) | 10.5 µM (active)
11 | CC(C)(O)c1coc(S(=O)(=O)NC(=O)Nc2c3c(cc4c2CCC4)CCC3)c1 | inactive |  | inactive | inactive | inactive | inactive | inactive |  |  |  |  | inactive | inactive | inactive |  |  | inactive |  | 
12 | Cc1ccc2c(c1[N+](=O)[O-])C(=O)c1ccccc1C2=O | inactive | 30 µM (active) | inactive | inactive |  |  | inactive |  | inactive | 3.78 µM (active) |  | inactive | inactive |  |  |  | inactive |  | 
13 | CC(=O)OCCC(C)CC(C)(C)C (configuration not stated) |  | inactive | inactive | inactive | inactive | inactive | 24.3 µM (active) | inactive | inactive | inactive | inactive | inactive | inactive | inactive |  |  | inactive | inactive | inactive
14 | [Cl][Nd]([Cl])[Cl] | inactive | inactive | inactive | inactive | inactive | inactive | inactive | inactive | inactive | inactive | inactive | inactive | inactive | inactive |  |  | inactive |  | 
15 | CCCCCCCC/C=C\CCCCCCCC(=O)OCCO |  | 72.2 µM (active) | inactive | inactive |  |  | inactive | inactive | inactive | inactive | inactive | inactive | inactive | inactive |  |  | inactive |  | 
16 | COC(=O)c1sccc1S(N)(=O)=O | inactive | inactive | inactive | inactive | inactive | inactive | inactive | inactive | inactive | inactive | inactive | inactive | inactive | inactive |  |  | inactive |  | 
17 | CC(=O)Oc1cccc(O)c1 |  | inactive | inactive | inactive | inactive | inactive | inactive | inactive | inactive | inactive |  | inactive | inactive | inactive |  |  | inactive | inactive | inactive
18 | CCN(Cc1cccc(S(=O)(=O)O)c1)c1ccc(C(=C2C=CC(=[N+](CC)Cc3cccc(S(=O)(=O)O)c3)C=C2)c2ccccc2S(=O)(=O)[O-])cc1 |  | 15.4 µM (active) |  | 38.7 µM (active) | 34.5 µM (active) | 15.4 µM (active) | inactive | inactive | inactive |  |  | 38.7 µM (active) | 17.3 µM (active) | 13.7 µM (active) |  |  |  | 17.3 µM (active) | 15.4 µM (active)
19 | CCN(CC)CCOC(=O)C(c1ccccc1)c1ccccc1 | inactive |  | inactive | inactive |  |  | inactive |  |  |  |  | inactive | inactive | inactive |  |  |  |  | 
20 | CO[C@@H]1[C@@H](OC)[C@H](C)[C@@](O)(CC(=O)O)O[C@H]1[C@H](C)[C@H]1O[C@@]2(CC[C@@](C)([C@H]3CC[C@@](C)([C@@H]4O[C@@H]([C@H]5O[C@](C)(O)[C@H](C)C[C@@H]5C)C[C@@H]4OC4C[C@H](OC)[C@@H](OC)[C@H](C)O4)O3)O2)C[C@H](O)[C@H]1C (some centres not stated) |  | 0.211 µM (active) |  | 1.06 µM (active) | 0.422 µM (active) | 0.335 µM (active) |  |  | inactive |  |  | 2.98 µM (active) | inactive |  |  |  |  | 0.15 µM (active) | 0.168 µM (active)
21 | CC(C)C(O)C(C)(C)CO (configuration not stated) |  | inactive | inactive | inactive |  | inactive | inactive | inactive | inactive | inactive | inactive | inactive | inactive | inactive |  |  | inactive | inactive | inactive
22 | Nc1nc2ccc(OC(F)(F)F)cc2s1 | inactive |  |  | inactive | inactive | 21.1 µM (active) | inactive | inactive |  | 5.96 µM (active) |  | inactive | inactive | inactive |  |  | inactive |  | 
23 | CC(C)(C)C(O)/C=C/c1ccc2c(c1)OCO2 (configuration not stated) | inactive |  | inactive | inactive | inactive | inactive | inactive | inactive | inactive |  | inactive |  | inactive | inactive |  |  | inactive |  | 
24 | Cc1ccccc1S(N)(=O)=O | inactive | inactive | inactive | inactive | inactive | inactive | inactive |  |  |  |  | inactive |  |  |  |  | inactive | inactive | 
25 | Oc1ccc2c(c1)Cc1ccccc1-2 | inactive |  |  | inactive |  |  | inactive |  | 24.5 µM [activator] (active) | 13.7 µM (active) |  | inactive | inactive | inactive |  |  | inactive |  | 
26 | CNc1c2c(nn1C)CCCC2 | inactive | inactive | inactive | inactive | inactive | inactive | inactive | inactive | inactive | inactive | inactive | inactive | inactive | inactive |  |  | inactive | inactive | 
27 | CC(C)OC(=O)c1ccccc1C(=O)OC(C)C | inactive |  | inactive | inactive | inactive |  |  | inactive | inactive | inactive | inactive | inactive | inactive | inactive |  |  |  | 43.3 µM (active) | 
28 | C=C(C)c1ccccc1 |  | inactive | inactive | inactive | inactive | inactive | inactive |  |  |  |  | inactive |  |  |  |  | inactive | inactive | inactive
29 | O[C@@H](CNC[C@H](O)[C@H]1CCc2cc(F)ccc2O1)[C@@H]1CCc2cc(F)ccc2O1 |  | 11.9 µM (active) |  |  | 10.6 µM (active) | 9.44 µM (active) |  | 26.8 µM [inconclusive] (active) | inactive | inactive | inactive |  | 33.5 µM (active) |  |  |  | inactive | 13.3 µM (active) | 6.68 µM (active)
